Inconclusive results are not listed. Calls of active or inactive are those of the source. The calls were made as follows: active = hit-call score of the fitted dose curve at least 0.9, where 1 is the maximum; inconclusive = response in the unintended direction; inactive = score below 0.9.

This experiment can be described thus: ATG_XTT_Cytotoxicity: Cytotoxicity Assessment in the Attagene TRANS-FACTORIAL HepG2 Assay (AID 2283584).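 As to AC50: cells exposed to compound for 24 h before reading; active means loss of viability signal versus DMSO baseline.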 The essentials:
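Viability endpoint from XTT after 24 h chemical exposure of reporter-transfected human HepG2 liver cells; signal loss fitted relative to DMSO negative control.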
Turning to `NC(=O)OCC(COC(N)=O)c1ccccc1`, the outcome was inactive.
Turning to `CCCCCCCC(C)=O`, the call was inactive.
Turning to `CC(C)c1ccc(C=O)cc1`, the outcome was inactive.
Still for that read-out and setting: the value for `CCOC(=O)[C@H](C)O` was “inactive”; that for `CCN(CC)c1ccc(C(=O)c2ccccc2C(=O)O)c(O)c1` was “inactive”; that for `O=C1CCCCCCCCCCC(=O)OCCO1` was “inactive”.
Still for that read-out and setting: the value for `c1ccc(CNCc2ccccc2)cc1` was “inactive”.
With `CCCCCCCCCCCCCCCC[n+]1ccccc1`, the AC50 is 26.6 µM (active).
On to `O=c1c2ccccc2nnn1CCl`, for which the result was inactive.
For `O=Cc1ccc(CO)o1`, the call was inactive.
For the compound `O=C(Nc1ccccc1)c1ccccc1O`, the compound was called inactive.
As to `CCOC(=O)NNc1nncc2ccccc12`, the call was inactive.
Still for that read-out and setting: the value for `CCOC(=O)CC(C(C)=O)C(C)=O` was “inactive”; that for `C=CCOCC(O)CCl` (centres undefined) was “inactive”; that for `CCOCC(=O)O` was “inactive”.
On the same count and under the same terms, next, `FC(F)(F)C(=NOCC1OCCO1)c1ccc(Cl)cc1`: “inactive”.
The same measure, in the same setting: next, `CC(=O)NS(=O)(=O)c1ccc(N)cc1`: “inactive”; `CC(=O)OCC(=O)[C@@]12N=C(C)O[C@@H]1C[C@H]1[C@@H]3CCC4=CC(=O)C=C[C@]4(C)[C@H]3[C@@H](O)C[C@@]12C`: “inactive”; `O=C1Nc2ccccc2C1(c1ccc(O)cc1)c1ccc(O)cc1`: “inactive”.
With `CCCNC(=O)NS(=O)(=O)c1ccc(Cl)cc1`, the compound was classed as inactive.
The same measure, in the same setting: the value for `CC1OC1C1CCC2(C)OC2C1` (centres undefined) was “inactive”.
`CC(C)c1ccc2c(c1)CC[C@H]1[C@](C)(CN)CCC[C@]21C`: the AC50 was 9.98 µM (active).
As to `O=C1c2cccc(O)c2C(=O)c2c(O)cc(CO)cc21`, the outcome was inactive.
The same measure, in the same setting: next, `C=C(C)[C@@H]1CCC2=CCC[C@@H](C)[C@]2(C)C1`: “inactive”.
Same read-out and setting: next, `COc1ccc(-c2coc3cc(O)ccc3c2=O)cc1`: “inactive”; `CC[C@H]1OC(=O)[C@H](C)[C@@H](O[C@H]2C[C@@](C)(OC)[C@@H](O)[C@H](C)O2)[C@H](C)[C@@H](O[C@@H]2O[C@H](C)C[C@H](N(C)C)[C@H]2O)[C@](C)(O)C[C@@H](C)C(=NOCOCCOC)[C@H](C)[C@@H](O)[C@]1(C)O`: “inactive”.
Turning to `C=C[Si](OC(C)=O)(OC(C)=O)OC(C)=O`, the compound was called inactive.
Regarding `CC(C)(c1cc(Br)c(OCCO)c(Br)c1)c1cc(Br)c(OCCO)c(Br)c1`, the half-maximal activity concentration (AC50) was 23.3 µM (active).
Take `CC(C)CCCC(C)CC=O` (centres undefined): the result was inactive.
As to `C=C(C)[C@H]1CC=C(C)CC1`, the compound was classed as inactive.
Still for that read-out and setting: next, `C=C(C)C(=O)OCC(C)C`: “inactive”.
Same read-out and setting: the value for `O=c1c2ccccc2oc2ccccc12` was “inactive”; that for `C=CC(=O)OCCOC1C2CCC1C1CC=CC12` (centres undefined) was “inactive”; that for `CCCCCCCCCCC=CC#N` was “inactive”.
Same read-out and setting: the value for `c1cc(C(c2ccc(OCC3CO3)cc2)C(c2ccc(OCC3CO3)cc2)c2ccc(OCC3CO3)cc2)ccc1OCC1CO1` (centres undefined) was “inactive”.
As for `CCCCCC(C)O` (centres undefined), the compound was called inactive.
Same read-out and setting: the value for `CN(C)CCCN(C)C` was “inactive”; that for `CC(C)CC(O)Cc1ccccc1` (centres undefined) was “inactive”; that for `ON(Cc1ccccc1)Cc1ccccc1` was “inactive”.

The record behind these values is PubChem BioAssay (EPA / NIEHS).
